Source: PubChem
Yeast superoxide = reduction of superoxide in aged yeast, primary screen, HTS | S. cerevisiae aged cells, superoxide DHE fluorescence; stronger effect = lower value | AID 2690, 2010 | 330,000 compounds, 0.18% hits | superoxide response (% of plate mean), % at 10 µM;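 active = superoxide response under a set limit, about three screen SD below normal, cut at about 65% in these data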;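 also: yeast aged for seven days with compound at 30 °C before DHE staining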
GLD-1 RNA inh = GLD-1/TGE RNA complex disruptors, primary screen, biochemical, fluorescence polarization | Female germline-specific tumor suppressor gld-1 (Caenorhabditis elegans), Q17339 | purified GLD-1 + fluorescein TGE RNA | 320,000 compounds, 0.44% hits | inhibition, % at 5.96 µM;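 active = percent inhibition above a per-plate cutoff, the plate mean of test compounds plus 3 SD, cut at about 30% in these data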
Bcl-xL primary = inhibitors of human Bcl-xL, primary screen, biochemical, fluorescence polarization, HTS; inhibition, % at 10.9 µM; GST-Bcl-xL / FITC-Bim BH3 peptide fluorescence polarization; 320,000 compounds, 0.7% hits;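 active = inhibition above the mean of all tested compounds plus 3 SD, cutoff set per campaign, cut at about 30% in these data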;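 also: inhibitors lower millipolarization by displacing the labeled peptide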
MEX-5 binding = MEX-5 zinc finger RNA-binding disruptors – biochemical, C. elegans, fluorescence polarization, MLPCN library, primary screen. Zinc finger protein mex-5 (Caenorhabditis elegans), Q9XUB2. MEX-5/FITC-TCR2 RNA binding; stronger effect = lower value. activity score (negative = inhibition of binding), % at 10 µM. 300,000 compounds, 0.38% hits. AID 1832, 2009;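 active = inhibition past about -25% in most replicates, and total fluorescence under double the plate's negative control median, limit read from the data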
Target sequence (Q9XUB2 whole entry, looked up): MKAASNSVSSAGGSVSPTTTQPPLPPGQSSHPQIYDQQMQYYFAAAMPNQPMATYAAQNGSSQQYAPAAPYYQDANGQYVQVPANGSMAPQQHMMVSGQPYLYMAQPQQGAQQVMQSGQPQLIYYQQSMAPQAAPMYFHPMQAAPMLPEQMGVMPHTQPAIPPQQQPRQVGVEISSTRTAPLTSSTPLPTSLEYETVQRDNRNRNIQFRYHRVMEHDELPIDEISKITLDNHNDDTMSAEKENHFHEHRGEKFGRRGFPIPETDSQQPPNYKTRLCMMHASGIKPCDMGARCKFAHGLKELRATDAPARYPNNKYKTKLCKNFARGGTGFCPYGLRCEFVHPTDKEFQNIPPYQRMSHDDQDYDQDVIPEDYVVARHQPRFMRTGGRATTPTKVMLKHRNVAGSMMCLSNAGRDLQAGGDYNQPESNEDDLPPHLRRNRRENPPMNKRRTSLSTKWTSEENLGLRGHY
LANA-H2B inh = blockers of LANA interaction with H2A/H2B – biochemical, FP readout, HTS, primary screen | Protein LANA1 (Human herpesvirus 8 type P (isolate GK18)), Q9QR71 | cell-free LANA-H2A/H2B peptide, fluorescence polarization | inhibition, % (test concentration not listed) | 320,000 compounds, 0.6% hits; in the data active = inhibition mostly above about 10%, no sharp cut-off; inactive = mostly below about 6.7%
MCL1-BIM inh = inhibitors of MCL1 binding to BIM-BH3, primary screen, biochemical, fluorescence polarization; 320,000 compounds, 0.68% hits; Induced myeloid leukemia cell differentiation protein Mcl-1 (Homo sapiens), Q07820; AID 2057, 2009; inhibition, % at 10.9 µM; GST-MCL1 / FITC-Bim-BH3 fluorescence polarization;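 active = inhibition above the mean inhibition of all tested compounds plus 3 SD, set per campaign, cut at about 40% in these data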;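 also: higher means more loss of mP so more displacement of Bim peptide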
Bcl-xL conf = Bcl-xL inhibitors blocking Bim BH3 binding, confirmation, counter-screen for MCL1 inhibitor project, biochemical, fluorescence polarization | shares compounds with MCL1-BIM inh | AID 2166, 2009 | inhibition, % at 10.9 µM | GST-Bcl-xL / FITC-Bim BH3 peptide FP binding | 1,700 compounds, 54% hits;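 active = inhibition above a cutoff equal to the mean inhibition of all tested compounds plus 3 SD, cut at about 30% in these data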
MCL1 inh confirm = inhibitors of MCL1 binding to BIM-BH3, confirmation, biochemical, fluorescence polarization, triplicate | GST-MCL1 / FITC-Bim-BH3 fluorescence polarization | inhibition, % at 10.9 µM | 1,700 compounds, 61% hits | shares compounds with MCL1-BIM inh | AID 2168, 2009;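 active = inhibition above the average of all tested compounds plus 3 SD, cut at about 40% in these data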
A number is an active result; . = inactive; / = no result given; + = active, no number. Shown are actives, neighbours in structure and some others; about 1.9% of the full set was active somewhere.

SMILES	Yeast superoxide	GLD-1 RNA inh	Bcl-xL primary	MEX-5 binding	LANA-H2B inh	MCL1-BIM inh	others
CNc1ccc(Br)cc(C(=O)/C=C/c2ccc3c(c2)OCO3)c1=O	.	.	.	.	.	49	Bcl-xL conf=.;MCL1 inh confirm=.
CCOc1ccc([C@@H]2CC=C(C(=O)O)CN2S(=O)(=O)c2ccc(C)cc2)cc1	.	.	.	/	.	.
O=[N+]([O-])c1cc(CS(=O)(=O)Oc2ccc(Cl)cc2)c(O)c([N+](=O)[O-])c1	.	.	.	/	.	.
CCCCC1=CC2=CC(=O)C(C)(OC(=O)CCC(=O)OC)C(=O)C2=CO1 (stereo unspecified)	.	54	42	-27	.	62	Bcl-xL conf=.;MCL1 inh confirm=51
CCCCCC#CCC#CCC#CCC#CCCCC(=O)O	.	.	.	.	.	96	Bcl-xL conf=.;MCL1 inh confirm=86
O=C(Nc1ccc(Cl)cc1)c1nc[nH]c1C(=O)NCCCCNC(=O)c1[nH]cnc1C(=O)Nc1ccc(Cl)cc1	.	.	/	/	.	/
O=C(O)C(S)C(S)C(=O)O (stereo unspecified)	.	.	.	.	.	84.0	Bcl-xL conf=37.8;MCL1 inh confirm=85.8
CC1(C)Cc2cccc(OCC(=O)NCCc3ccc(S(N)(=O)=O)cc3)c2O1	.	.	35	/	.	195	Bcl-xL conf=.;MCL1 inh confirm=.
Cn1c(=O)[nH]c2cc(Cl)cnc21	.	43.7	64.6	-32.5	.	73.2	Bcl-xL conf=59.2;MCL1 inh confirm=68.8
NC(=O)c1c(-c2ccccc2)oc2ccc(O)cc12	.	.	.	.	17	.
CCCNC(=O)c1ccc2c(=O)c(O)c(C)[nH]c2c1	.	.	.	.	.	.
CCCOc1ccc(/C(CC)=N/NC(=O)C2(C)CC2(Br)Br)cc1 (stereo unspecified)	.	112	97	.	.	112	Bcl-xL conf=.;MCL1 inh confirm=.
CCCCCCN1C=C/C(=C\C=C(C#N)C#N)c2ccccc21	.	.	.	.	.	.
CCCCCCn1c(=O)[nH]c2nc3cc(N)ccc3nc2c1=O	.	187	187	-49	42	+	Bcl-xL conf=171;MCL1 inh confirm=198
COC(=O)c1ccc(N)c(N=CC2=C(O)CC(C)(C)CC2=O)c1	.	73	87	.	/	89	Bcl-xL conf=.;MCL1 inh confirm=.
Cc1cc(C(=O)Nc2ccc(F)cc2)c2ccccc2n1	.	.	.	.	.	.
COc1ccc(N2C(=O)C(Cl)=C(Nc3ccc(OC)cc3OC)C2=O)cc1	.	.	.	.	.	.
COc1cc2c(cc1OC)C(COc1ccc(C(C)C)cc1)NCC2 (stereo unspecified)	.	.	.	.	.	.
COc1cc(Cl)ccc1OCc1cc(C(=O)N2CCCCCCC2)no1	.	.	.	/	.	84	Bcl-xL conf=.;MCL1 inh confirm=.
Cc1cccc(NC(=O)CNC(=O)c2cccc(-n3cccc3)c2)c1C	.	.	.	.	.	49	Bcl-xL conf=.;MCL1 inh confirm=57
COC(=O)CCCC1=CC2=CC(=O)C(C)(OC(=O)c3cccs3)C(=O)C2=CO1 (stereo unspecified)	/	93	105	-49	.	122	Bcl-xL conf=53;MCL1 inh confirm=69
COc1ccc(/C=C/C(=O)OCC(=O)Nc2cccc(S(=O)(=O)NC3=NCCCCC3)c2)cc1	.	.	/	/	.	/
Cc1ccc(-n2cccn2)c([C@@H]2C[C@H]3CN(C)C(=O)[C@]34CCCN24)c1	.	.	.	.	/	.
CC(C)(C)OC(=O)C[C@@H]1C/C=C\C[C@H](CC(=O)N[C@H](CO)Cc2ccccc2)C(=O)N[C@H](Cc2ccccc2)COC1=O	.	.	/	/	.	/
CCOc1ccccc1N	.	.	.	/	23	.
SMILES	Yeast superoxide	GLD-1 RNA inh	Bcl-xL primary	MEX-5 binding	LANA-H2B inh	MCL1-BIM inh	others
COCCN1CCC(CNCc2c(C(=O)N3CCCCC3)nc3c(C)cccn23)C1 (stereo unspecified)	.	.	.	-48.9	.	.
CCC(/C=N/NC(=O)C1COc2ccccc2O1)CC (stereo unspecified)	.	.	.	.	.	.
COc1ccccc1/C=c1\sc2nc(-c3ccccc3OC)nn2c1=O	.	.	.	/	.	.
Cn1c(=O)c(Nc2ccc(O)cc2)c2c3c(cccc31)C(=O)c1ccccc1-2	.	154.8	164.1	.	.	+	Bcl-xL conf=162.6;MCL1 inh confirm=+
COCCn1c(SCc2nc3sc(C(=O)OC)c(C)c3c(=O)[nH]2)nc2ccccc21	.	.	.	.	.	.
O=C1C=C(c2ccc3ncccc3c2)C[C@@H](c2ccc(F)cc2)C1	.	.	.	/	.	.
Nc1cnccc1C(=O)O	.	98	107	-30	.	125	Bcl-xL conf=144;MCL1 inh confirm=174
Cn1cccc1/C=C(/C#N)C(N)=S	.	.	.	.	/	.
COC(=O)[C@H](Cc1ccccc1)NC(=O)Cn1cnc(C(=O)Nc2ccc(C)c(C)c2)n1	.	/	/	/	/	/
CCN(CC)S(=O)(=O)c1cc(NC(=O)C2=COCCO2)ccc1Cl	.	.	.	.	.	.
Cc1c(Cc2ccccc2)sc(/N=C/c2c(O)ccc3ccccc23)c1C(N)=O	.	.	.	.	.	.
O=C1c2cccc3c(N4CCCCC4)ccc(c23)C(=O)N1c1ccccn1	.	161.2	122.4	-68.8	31.8	171.9	Bcl-xL conf=154.1;MCL1 inh confirm=179.1
CN(C)C(=O)c1cn(-c2ccccc2)c(=O)c2ccccc12	.	.	.	.	.	.
COc1ccccc1CNC(=O)/C=C/c1ccc(Br)o1	.	.	.	.	.	42	Bcl-xL conf=.;MCL1 inh confirm=.
CC(c1nc2ccccc2c(=O)[nH]1)N(C)c1ccc2ccccc2c1 (stereo unspecified)	.	77.8	74.2	.	.	86.5	Bcl-xL conf=.;MCL1 inh confirm=.
CC(C)(C)OC(=O)C[C@@H]1C/C=C\C[C@H](CC(=O)NCCO)C(=O)N2CCC[C@H]2COC1=O	.	.	/	/	.	/
CCOc1ccc(Br)cc1S(=O)(=O)NC1CCCC1	.	.	.	/	.	.
CCCCn1c(N)c(N(C)C(=O)C2CC(=O)N(Cc3ccco3)C2)c(=O)[nH]c1=O (stereo unspecified)	.	.	/	/	.	/
C=CCOc1c(Br)cc(C2C3=C(CCCC3=O)N(C)C3=C2C(=O)CCC3)cc1OCC	.	.	.	.	.	43.0	Bcl-xL conf=.;MCL1 inh confirm=.
O=[N+]([O-])c1ccc(/C=N/n2cnc3ccccc32)s1	.	.	52	-41	.	72	Bcl-xL conf=71;MCL1 inh confirm=76
